In PubChem BioAssay AID624354 (Sanford-Burnham Center for Chemical Genomics, 2012):
Out of some 360,000 compounds screened, about 3,800 (1.1%) were called active. For the sample, actives were picked, then their nearest neighbours and some compounds at random. Values without a mark were called inactive.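 How the source made its calls: active means compounds causing at least 50% loss of cell viability in the single-dose screen, relative to plate controls; inactive means the rest.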

Test: viability loss with TRAIL in NB7+C8 cells, primary screen, TRAIL sensitizer project, cell-based, ATPlite luminescence (AID 624354)
Conditions: at 10 µM, stronger effect = higher value

Structure (SMILES) | inhibition (viability loss, TRAIL sensitization)
Cc1cc(=O)[nH]c(N/N=C/c2c(C)nn(-c3ccccc3Cl)c2Cl)n1 | -2.12%
O=C(NCc1ccc(Cl)cc1)c1cc2c(nc3sccn32)s1 | 0.401%
Cc1ccc2cc(CCNC(=O)c3ccc4c(c3)OCO4)c(=O)[nH]c2c1 | 1.68%
O=C(COc1cccc(F)c1)Oc1ccc(C(=O)c2ccccc2)cc1 | 7.92%
COC(=O)c1sc(NC(=O)COC(=O)C2CCC2)c(C(=O)OC)c1C | -0.357%
Cc1ccc(Cc2c(-c3ccccc3)nc3ccc(Cl)cn23)cc1 | 8.97%
CC1CCN(C(=O)C2CCN(S(=O)(=O)N3CCC4(CC3)OCCO4)CC2)CC1 | -3.06%
COC(=O)c1sc(NC(=O)c2ccc(OC)cc2OC)nc1C | 82.4% (active)
Cc1cccc(-n2ncc(Cl)c(Cl)c2=O)c1 | 95.2% (active)
CC(=O)N1c2ccc(S(=O)(=O)N3CCCC(C(=O)NCc4ccc(Cl)cc4)C3)cc2CC1C (centres undefined) | 15.2%
CC1CC(C)CN(CC(=O)N2c3ccccc3CCc3ccccc32)C1 (centres undefined) | -22.2%
Cn1cc([N+](=O)[O-])c(C(=O)Nc2ccc3c(c2)OCCO3)n1 | 23.6%
O=C(c1ccc(F)cc1)N1CCC(n2nnc3ccccc32)CC1 | -1.41%
Cc1ccc(C(=O)Nc2ccn(C)n2)cc1 | 14.4%
CCOc1ccccc1-n1c(SCC(=O)N2CCCC2)nnc1-c1ccoc1C | 2.53%
OC1CN=C2Sc3ccccc3N2C1 (centres undefined) | -13.7%
COc1ccc(OC)c(NC(=O)c2ccc3c(c2)C(=O)N(c2ccc(OC(C)=O)cc2)C3=O)c1 | -0.949%
COc1ccc(-n2nnnc2SCC(=O)c2ccc(OC)c(OC)c2)cc1 | -16.3%
COC(=O)c1sc(SC)c(S(=O)(=O)C(C)C)c1N/N=C(\C#N)S(=O)(=O)c1ccccn1 | -10.6%
CC(C)CC(=O)N1CCN(Cc2ccccc2Br)CC1 | -13.2%
Cc1noc(C)c1CSCC(=O)Nc1nc2ccc(Oc3ccccc3)cc2s1 | -12.9%
C/C(=N\NC(=O)c1cc(-c2ccc(O)cc2)nc2ccccc12)c1cccnc1 | 3.5%
CCC(C)c1ccc(O)c(/C=N/O)c1 (centres undefined) | 51% (active)
CN(C)C(=O)CCc1ccc2c3c([nH]c2c1)[C@]1(CCc2ccccc2)[C@@H](C(=O)N2CCCCC2)C[C@H](CC(=O)NCCC2=CCCCC2)C(=O)N1CC3 | 13.2%

Structure (SMILES) | inhibition (viability loss, TRAIL sensitization)
O=C(CCCCCCCC(=O)N1CCCCC1)N1CCCCC1 | 1.6%
CC(CC(=O)N1CCN(c2ccccc2)CC1)S(=O)(=O)c1ccc2c(c1)NC(=O)CS2 (centres undefined) | 23.3%
CCn1cc(C(=O)NCC(=O)NC(C)(C)CO)c(=O)c2cc3c(cc21)OCO3 | -16.5%
CN(C)NC(=O)C(NC(=O)c1ccc(N)cc1)C12CC3CC(CC(C3)C1)C2 (centres undefined) | -0.166%
CCc1ccc(CNC(=O)C2CC(=O)N(CCc3ccc(C)cc3)C2)cc1 (centres undefined) | 8.62%
Cc1cc(OC(=O)c2ccccc2Cl)ccc1N1C(=O)CCC1=O | 7.7%
COc1ccc(C(=O)NCC[N+](C)(C)C)cc1 | -3.08%
Cc1nn(CC(=O)NCCc2ccccc2)c(=O)c2cc3occc3n12 | -1.06%
COC(=O)c1ccc(NCc2cc(O)ccc2O)cc1 | 55.3% (active)
Oc1cccc2cc(-c3ccncc3)cnc12 | 47.7%
CCN(CC)CCCC(C)n1c2nc(=O)[nH]c(=O)c-2nc2cc(Cl)ccc21 (centres undefined) | 48.4% (active)
Cc1cc(NC(=O)CCC(=O)N(Cc2ccccc2)C(C(=O)NC2CCCC2)c2ccc(C)o2)no1 (centres undefined) | -0.804%
CCN(CC)S(=O)(=O)c1ccc(N2CCOCC2)c(NC(=O)C2CSC3(C)CCC(=O)N23)c1 (centres undefined) | -1.07%
CC1CCc2c(sc3c2C2=NS(=O)(=O)CCN2C=N3)C1 (centres undefined) | -12.9%
Cc1ccccc1S(=O)(=O)NC(=O)C1(C)CCN1C(=O)C1(c2ccc(Cl)cc2)CC1 (centres undefined) | -8.57%
N#Cc1ccc(CN2CCN(CC(=O)Nc3ccccc3C(=O)NC3CC3)CC2)cc1 | -1.82%
CCOC(=O)C1CCN(C(=O)Cn2nc(C)c3c(C)n(-c4ccccc4)nc3c2=O)CC1 | -20.8%
CCOC(=O)C(=Cc1ccccc1)C(=O)c1ccccc1 | 18.2%
C(=N\Nc1ccc2ccccc2n1)/c1ccc2c(c1)OCO2 | 62.1% (active)
Cc1ccccc1CN1C(=O)CSCC1(C)C(=O)Nc1c(C)cccc1C (centres undefined) | -13%
COc1cccc(/C=C/C(=O)Nc2ccc3c(c2)OCCO3)c1 | 64.9% (active)
Cc1cccc2c1-c1sc(C(=O)NCCCN3CCc4ccccc4C3)cc1CO2 | 11.6%
O=C(CC(O)(C(F)(F)F)C(F)(F)F)Nc1ccc(Cl)c(Cl)c1 | 62.6% (active)
Nc1cc(C(F)(F)F)ccc1N1CCOCC1 | -31.5%

Structure (SMILES) | inhibition (viability loss, TRAIL sensitization)
Cc1ccc(OCCNC(=O)CN2C(=O)NC3(CCCC3)C2=O)cc1 | -18.7%
N#CCCN(C(=S)Nc1ccc(Cl)c(Cl)c1)C1CCCCC1 | -41.1%
Cc1ccccc1OCC(=O)Nc1nc(C)c(C(=O)N(C)C)s1 | 3.67%
COc1ccc(C2c3c(C)nn(-c4ccccc4)c3NC(=O)N2c2ccccc2)cc1 (centres undefined) | -5.29%
COc1cc(SC)ccc1C(=O)Nc1cc(C)ccn1 | 67.3% (active)
COc1ccc(C(=O)CCC(=O)Nc2cccnc2)c(OC)c1 | 7.09%
CN(C(=O)CSc1cccc[n+]1[O-])C1CCCCC1 | 9.54%
Cc1ccc(-c2cc(C(=O)N/N=C/C=C/c3ccco3)c3ccccc3n2)cc1C | 61.5% (active)
CC1CCCC(NC(=O)c2cc(-c3ccncc3)nc3ccccc23)C1C (centres undefined) | 11.9%
CCOC(=O)c1sc(NC(=O)CSc2nc(O)c(Cc3ccccc3)c(=O)[nH]2)nc1C | -1.62%
Cn1c(-c2ccc(C(=O)c3ccccc3)s2)nc2ccccc21 | 66.6% (active)
COc1cc(C=NC2CCCCC2)ccc1O | -2.08%
Cc1cccc(C)c1NC(=O)C(c1cccc2ccccc12)n1c(=O)c(-c2ccco2)nc2ccccc21 (centres undefined) | -6.27%
O=C1OCCN1C(=O)[C@H]1[C@H](c2ccc(Cl)cc2)C(c2cccc(Cl)c2)=NN1c1ccc(Br)cc1 | -0.36%
Cn1c(=O)c2c(ncn2CC(COCc2ccccc2Cl)OCc2ccccc2Cl)n(C)c1=O (centres undefined) | -6.46%
Cc1ccc(-c2cn3cc(C)ccc3n2)cc1 | 87.8% (active)
C=CCN(CC=C)C(=O)COC(=O)c1n[nH]c2ccccc12 | 9.77%
Cc1ccc(N2CCN(c3ccc(C)cc3)C2c2ccccn2)cc1 | -11.7%
Cc1cc(Cl)c(S(=O)(=O)Nc2ccc3c(c2)OCCO3)cc1OCC(N)=O | 1.34%
C[C@H]1[C@H]2c3nc4ccccc4n3C[C@H]1ON2C1CCCCC1 | -6.24%
CC(C)=CCC/C(C)=C/C(=O)O | -7.95%
CCOC(=O)N1CCN(C(=O)C2CCN(S(C)(=O)=O)CC2)CC1 | 9.65%
COc1ccc(-c2ccnc(SCC(=O)N3CCOCC3)n2)cc1 | 28%
COc1ccc(C(O)c2nc(-c3ccc4c(c3)OCO4)cs2)cc1 (centres undefined) | -6.82%

Structure (SMILES) | inhibition (viability loss, TRAIL sensitization)
Cc1ccc(S(=O)(=O)NC[C@H]2O[C@@H](n3cnc4c(N)ncnc43)[C@H](O)[C@@H]2O)s1 | -2.79%
O=C(Nc1ccc(Cl)cn1)c1ccc2c(c1)OCCO2 | 64% (active)
Cc1nn(-c2ccccc2)c(Cl)c1/C=N/NC(=O)c1nn(C)cc1[N+](=O)[O-] | 54.6% (active)
CN(Cc1ccccc1)S(=O)(=O)c1nnc(NC(=O)c2ccccc2F)s1 | -10.5%
N#Cc1ccc(C(=O)Nc2nc(-c3cccs3)c(C(=O)C(F)(F)F)s2)cc1 | 53.5% (active)
O=[N+]([O-])c1cc(Br)c(O)c(/C=N/Nc2nc3ccccc3s2)c1 | 51.2% (active)
CCN(C(=O)CN1C(=O)/C(=C/c2ccc(F)cc2)SC1=S)C1CCS(=O)(=O)C1 (centres undefined) | -9.46%
COC(=O)/C(=C\Nc1ccccc1)NC(=O)c1ccc(Cl)cc1Cl | 10.1%
COc1ccccc1NS(=O)(=O)N(C)C | -12.4%
COc1cccc(/C=C/c2ccc3ccccc3n2)c1OC(C)=O | 65.1% (active)
Cc1c(O)c(C)c2c(c1O)C(=O)C[C@@H](c1ccccc1)O2 | 18.2%
CCCCc1nc(NCc2ccccc2)c(C#N)c2c1CCCC2 | 4.11%
COc1ccc(C2CC(c3ccccc3)=NN2C(=O)CSc2nccc(=O)[nH]2)cc1 (centres undefined) | 25.2%
O=C(NC1CCCCC1)c1ccc(CNc2c(N3CCOCC3)c(=O)c2=O)cc1 | -0.739%
Cc1ccc(/C=N/NC(=O)c2sccc2OCc2ccc(F)cc2)cc1 | 15.2%
O=C(O)CC(SCC(=O)Nc1ccc(Br)cc1)C(=O)O (centres undefined) | -3.72%
CCc1ccc(CNC(=O)C2CCN(c3nnc(C)c4c(C)n(-c5ccc(C)cc5)nc34)CC2)cc1 | 84.7% (active)
CCN1CCCC1CNC(=O)Cn1cnc2ccc(S(=O)(=O)N3CCC(C)CC3)cc2c1=O (centres undefined) | 3.92%
CCc1ccc(-c2cc(C(=O)NN3CCN(C)CC3)c3ccccc3n2)cc1 | 58.3% (active)
CSc1ncccc1C(=O)Nc1nc2ccc(F)cc2s1 | 10.7%
O=C1COc2c1ccc(O)c2O | -11.8%
Cc1ccc(CNC(=O)Cn2cnc3c(NCc4ccccc4)ncnc32)o1 | 20.3%
